The source of these data is PubChem BioAssay (NCATS).

Assay [1] can be described thus: qHTS Screen of the MIPE 4.0 Collection Against Ewings Sarcoma (TC32) (AID 1259256). Also: nearly all actives have a fitted effect of over 45% in size. Also: potency is read from the fitted curve at half-maximal effect. The following applies: TC32 Ewing sarcoma viability, CellTiter-Glo, 48 h; series mostly up to 45.8 µM. The method in brief:
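Here, cells in 5% FBS RPMI were exposed for two days (48 h) to compound dilutions added four hours after plating. ATP-based CellTiter-Glo luminescence measured viability, normalized to vehicle and no-cell blanks.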
In general terms: In qHTS, concentration-response curves come from the screen itself.

A short description of assay [2]: qHTS assay to identify small molecule inhibitors of chordoma cells - UCH-1 (AID 1259355). Also: nearly all actives have a fitted effect of over 55% in size. Particulars: UCH-1 chordoma viability, CellTiter-Glo, 48 h, combination, with auranofin plus four topoisomerase inhibitors; series mostly up to 46.1 µM. The method in brief:
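Luminescent ATP read-out (CellTiter-Glo, 30min at room temperature) measured viability of UCH-1 cells exposed for 48hr to test drugs at 15 concentrations, co-dosed with a five-agent combination of auranofin, camptothecin, doxorubicin, rubitecan and topotecan.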

Assay [3] is described as follows: qHTS assay to identify small molecule inhibitors of chordoma cells - UCH-2 (AID 1259356). The following applies: UCH-2 chordoma viability, CellTiter-Glo ATP luminescence, 48 h; series mostly up to 46.1 µM.
Assay [4] in a line: Identifying Small Molecule Inhibitors of Pancreatic Cancer Stem Cells (A2780, Spheroid) (AID 1259357).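 Also: spheroids pre-formed over 14 days in stem cell medium on hydrogel; potency is read from the fitted curve at half-maximal effect; compound exposure lasted 48 h before the ATP luminescence read.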 Particulars: Potency: A2780 spheroid viability; series mostly up to 46.1 µM. In outline:
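Pre-formed 14-day tumor spheroids or adherent cells dosed and incubated 48 h, 37C, 5% CO2. Viability assessed by CellTiter-Glo.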

Assay [5] is described as follows: Identifying Small Molecule Inhibitors of Pancreatic Cancer Stem Cells (A278, Adherent) (AID 1259361).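 Also: viability read after 48 h compound exposure; nearly all actives have a fitted effect of over 35% in size.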 The following applies: series mostly up to 46.1 µM. In outline:
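Luminescent ATP readout (CellTiter-Glo) quantifies surviving cells after a 48 h drug incubation. Normalization uses DMSO wells as no inhibition and media-only wells as full inhibition; bortezomib served as positive control.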

Inconclusive results are not listed. A call without a number means that no potency is given here. Calls of active or inactive are those of the source. Calls follow the shape of the dose curve; as a rule, active = well fitted curve in the direction sought with a large enough effect; inconclusive = small, poorly fitted or top-dose-only effect, or another doubt; inactive = no such curve, though single readings can be large; an effect the other way counts as inactive or inconclusive.

With `CC(C)(C)OC(=O)N[C@H]1CCCCCC=C[C@@H]2C[C@@]2(C(=O)NS(=O)(=O)C2CC2)NC(=O)[C@@H]2C[C@@H](OC(=O)N3Cc4cccc(F)c4C3)CN2C1=O`, the Potency result in assay [1] was “inactive”.

For `CCN1CCC[C@H]1CNC(=O)c1cc(S(N)(=O)=O)ccc1OC`, the Potency result in assay [2] was “inactive”. Also, the outcome in assay [3] was inactive.

In the case of `CC(C)(C)Cn1c(N)nc2ccc(-c3[nH]c(C(C)(C)C)nc3-c3ccc(F)cc3)nc21`, the Potency in assay [1] was 13.2 µM (active).

Consider `NC(N)=Nc1nc(CSCC/C(N)=N/S(N)(=O)=O)cs1`, for which the Potency entry in assay [2] was “inactive”. In addition, the outcome in assay [3] was inactive.

For the molecule `O=C(O)C(O)Cc1ccc(O)c(O)c1` (stereo not drawn), in assay [1], the Potency entry was “inactive”.

As to `O=C(NCCN1CCOCC1)c1ccc(Cl)cc1`, the Potency result in assay [2] was “inactive”. In addition, in assay [3], the outcome was inactive.

Turning to `C[C@]12CC[C@@H]3c4ccc(O)cc4CC[C@H]3[C@H]1C[C@@H](O)[C@H]2O`, the Potency in assay [1] is 26.4 µM (active).

On to `O=c1cc(-c2ccccc2)oc2cc(O)cc(O)c12`, for which the Potency entry in assay [1] is “inactive”.

For the molecule `CCOc1ccc(Nc2nc(-c3c(C)nc4ccccn34)cs2)cc1`, in assay [1], the Potency entry is “inactive”. Also, the Potency in assay [4] is 0.296 µM (active). For the same molecule, the IC50 (viability decrease) in assay [5] is 0.0264 µM (active).

For `CCN(CC)CCOC(=O)c1ccc(N)cc1`, the Potency result in assay [2] is “inactive”. Also, the molecule was classed as inactive in assay [3].

Turning to `O=C(O)c1ccc(-c2c[nH]c3ncc(-c4ccccc4)cc23)cc1C1CCCC1`, in assay [1], the Potency result was “inactive”.

Consider `N#CC1(c2ccc(NC(=O)c3cccnc3NCc3ccncc3)cc2)CCCC1`, for which the Potency result in assay [1] is “inactive”.
